# ERK EGF inh = blocks ERK signaling stimulated by EGF | HEK293-V1b, EGF-stimulated phospho-ERK AlphaScreen | Potency, µM (titrated, usually from 11.5 µM), inactives show top-dose activity change, negative = inhibition, actives largely listed as inhibitors | 130,000 compounds, 0.41% hits; active = well fitted inhibition curve with a large enough effect;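 note: plate controls were stimulated vehicle wells for no effect and unstimulated vehicle basal for full effect; nearly all actives have a fitted effect of over 55% in size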
#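 Stably V1b-transfected HEK293 cells; 30 min compound, then EGF 25 nM final for 5 min at 37C; 10 min lysis; phospho-ERK by AlphaScreen after 5 hr beads at room temperature.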
# Active calls of the source: *; ! = not active in a repeat; [ ] = another dose, or the depositor's remark. The entries come from a sample that favours hits as a whole. Potency is the fitted concentration of half-maximal effect.
SMILES,ERK EGF inh
CN1/C(=C\C=N\NC(=O)c2ccc(O)cc2)C(C)(C)c2ccccc21,0.1%
CC1CC(C)(C)NC(=S)N1CCCC(=O)N1CCN(c2ccccc2F)CC1 (stereo not given),-0.7%
COc1cccc(OCc2ccc(C(=O)NCC3CCCO3)cc2)c1 (stereo not given),3.7%
COc1cc2cc3c4c(cc(OC)c(OC)c4c2cc1OC)CCN3C,-16.5%
CCc1c(C)sc(NC(=S)Nc2nc(C)cc(C)n2)c1C(=O)OC,-1.5%
COC(=O)[C@@]1(Cc2ccc(OC)cc2)[C@H]2c3cc(C(=O)N(C)C)n(Cc4cc(F)c(F)c(F)c4)c3C[C@H]2CN1C(=O)c1ccccc1,10.1%
CNC1C(OC2C(O[C@@H]3C(O)C(O)[C@@H](N=C(N)N)C(O)C3N=C(N)N)OC(C)[C@@]2(O)CO)OC(CO)C(O)C1O (stereo not given in full),19.9%
COc1ccc([N+](=O)[O-])c2c1CCN2C(=O)CC[C@H](N)C(=O)O,4.7%
COc1ccc(-c2nc(CN3CCN(c4cc(C)nc(C)c4)CC3)c(C)o2)c2ccccc12,-15.5%
CCNc1c([N+](=O)[O-])c(=O)oc2ccccc12,-2.0%
O=C1CC(NNC(=O)c2cccc(F)c2)C(=O)N1 (stereo not given),2.8%[57.5 µM]
Cc1cc(C)c(Nc2cc(S(=O)(=O)O)c(N)c3c2C(=O)c2ccccc2C3=O)c(C)c1,22.4µM*
CCOC(=O)C1CCN(C(=O)c2ccccc2NS(=O)(=O)c2ccc(F)c(F)c2)CC1,9.0%
OCC1=CC[N+]2(Cc3ccccc3)CCC(O)[C@@H]12 (stereo not given in full),-2.5%
NC(=S)c1ccc[n+]([C@@H]2O[C@@H](COP(=O)([O-])OP(=O)(O)OC[C@H]3O[C@@H](n4cnc5c(N)ncnc54)[C@H](OP(=O)(O)O)[C@H]3O)C(O)C2O)c1 (stereo not given in full),-3.0%
c1ccc(-c2csc3ncnc(NCC4COc5ccccc5O4)c23)cc1 (stereo not given),14.1µM*
Cc1[nH]n(-c2ccccc2)c(=O)c1N=Nc1ccccc1C(=O)N1CCOCC1,-4.7%
CCN1/C(=C/c2cc[n+](CCCS(=O)(=O)[O-])c3ccccc23)Sc2ccccc21,-4.8%
O=C(c1cc(C(F)(F)F)cc(C(F)(F)F)c1)N1CCC2(CC1)CN(c1ccccc1)C2,3.7%
Cc1cnc(CNc2ncnc3ccc(-c4ccccc4C#N)cc23)cn1,20.3%
CC(C)(C)NC(=O)CN1C(=O)/C(=C/c2ccccc2)SC1=S,8.4%
COc1ccc(NC(=O)Cn2ncc(Cl)c(Cl)c2=O)cc1S(=O)(=O)N1CCOCC1,-6.8%
C=C[C@H]1CN2CC[C@@H]1C[C@H]2[C@@H](O)c1ccnc2ccc(OC)cc12,14.0%[25.7 µM]
COc1cc(/C=C2/C(=O)NN(c3cccc(C)c3)C2=O)ccc1OC(=O)c1ccco1,25.1µM*
CCN(CC)S(=O)(=O)c1ccc(Cl)c(NC(=O)COC(=O)c2cccn2C)c1,0.2%
SMILES,ERK EGF inh
CC1(C)[C@@H]2CC[C@@]1(C)C(=O)C2,-4.4%
C/C(=N\NC(=O)c1ccccc1)c1nc2ccccc2n1C,6.1%
O=C(Nc1ccc(Nc2ccccc2)cc1)Nc1ccccc1Cl,28.2µM*
O=C(Nc1ccc(Cl)c(Cl)c1)Nc1cc(C(=O)NC2CC2)ccc1Cl,28.2µM*
COc1ccc(CCNc2ncnc3cc(OC)c(OC)cc23)cc1OC,28.2µM*
COc1c(-c2coc3cc4c(cc3c2=O)CC(OC(C)=O)C(C)(C)O4)ccc2c1C=CC(C)(C)O2 (stereo not given),46.9%
COC1=C(Nc2ccccc2)C(=O)c2ccccc2C1=O,14.1µM*
CCC(=O)Nc1ccc(N/C(N)=N/c2nc(C)cc(C)n2)cc1,-2.6%[57.5 µM]
COc1cccc(N2CCN(c3ncnc4c3[nH]c3ccccc34)CC2C)c1 (stereo not given),14.1µM*
CCC1CCCCN1CC(C)(C)NS(=O)(=O)c1ccccc1 (stereo not given),21.5%[57.5 µM]
COc1ccccc1/C=C/C(C)=O,-7.2%
O=C(O)C(O)C(O)C(O)C(O)C(=O)O (stereo not given),-28.0%
COCC(=O)N1CCC2(CC1)CN(C(=O)Nc1cccc(C#N)c1)C2,11.8%
C[C@@H](C(=O)Nc1ccc2ccccc2c1)[C@H]1C[C@]1(C)[C@H](NC(=O)c1ccccc1)c1ccccc1,-5.9%
Cn1c(CNC2CCCCC2)nc2ccccc21,-7.2%
Cc1noc(C)c1C(=O)N1CCC2(CC1)CCN(c1ccncc1)CC2,5.6%
CN1/C(=C\C(=O)c2cccnc2)C(C)(C)c2ccccc21,3.1%
CSc1nc(N)c2ncn([C@@H]3O[C@H](COP(=O)(O)OP(=O)(O)O)[C@H](O)[C@H]3O)c2n1,9.2%
COc1cccc2[nH]c3c(=O)n(CCCN4CCOCC4)cnc3c12,-1.4%[57.5 µM]
C/C(N)=C(/C#N)C(=O)COC(=O)c1cc2c(s1)CCCC2,-20.4%
CCOC(=O)C1=C(SCC)c2cc3c(n2C1=O)CCCC3,25.1µM*
O=c1cc(-c2ccccc2F)oc2ccccc12,11.8%
COc1ccc(-c2cn[nH]c2-c2ccc(OCc3ccccc3)cc2O)cc1OC,22.4µM*
CNc1ncnc2ccc(-c3ccccc3OC)cc12,26.4%
CCN(CC)CCCC(C)Nc1c2ccc(Cl)cc2nc2ccc(OC)cc12 (stereo not given),3.1%
SMILES,ERK EGF inh
Cn1c(=O)c(-c2cc(F)cc(F)c2)nc2cnc(Oc3cccc(Cl)c3)nc21,-0.6%
COC(=O)N[C@H](c1ccccc1)C(C(C)=O)C(=O)OC (stereo not given in full),-6.1%
CC(=O)OCC1OC(n2c(Br)nc3c(=O)[nH]c(N)nc32)C(OC(C)=O)C1OC(C)=O (stereo not given),26.9%
COc1cc2c(cc1O)CCC1C2CC[C@]2(C)[C@@H](O)CC[C@@H]12 (stereo not given in full),11.5%
Cc1nc2cncnc2n(-c2ccccc2)c1=O,-2.3%
COC(=O)N1CCC2(CC1)CN(c1ccc(-c3ccccc3)cc1)C2,1.0%
COc1cc([C@@H]2Oc3cc([C@H]4Oc5cc(O)cc(O)c5C(=O)[C@H]4O)ccc3O[C@H]2CO)ccc1O,-11.7%
O=C(N/N=C\c1ccccc1O)c1ccccc1O,7.3%
C[C@@H](CN(C)C)CN1c2ccccc2CCc2ccccc21,-12.3%[25.7 µM]
Cc1ccc(C(=O)NC(=S)/C=C2\N(C)c3ccccc3C2(C)C)cc1,25.1µM*
COC(=O)N1CCC2(CCN(Cc3ccccc3)CC2)CC1,10.6%
COc1ccc(NC(=O)N2CC[C@@]3(CCCN(C(=O)c4cccn4C)C3)C2)cc1,-10.8%
CC1CCN(S(=O)(=O)c2ccccc2[N+](=O)[O-])CC1,-1.9%
Nc1c2ccccc2nc2ccccc12,10.0%
CCNC(=O)[C@H]1O[C@@H](n2cnc3c(N)nc(NCCc4ccc(CCC(=O)O)cc4)nc32)[C@H](O)[C@H]1O,-10.9%
Cc1cc2ccccn2c1C(=O)c1ccc([N+](=O)[O-])o1,17.8µM*
Cc1sc(N/N=C/c2ccco2)nc1-c1ccccc1,-10.4%
CS(=O)(=O)Nc1cccc(-c2nc(N3CCNCC3)c3ccccc3n2)c1,17.7%
Nc1ccccc1C(=O)/C=C/c1ccccc1,-10.8%
COc1ccccc1CN1CCCC2(CCN(C(C)=O)CC2)C1,1.0%
CC1(C)C=Cc2c(cc3occ(-c4ccc5c(c4)OCO5)c(=O)c3c2O)O1,12.4%
C=CCOC(=O)N[C@@H](Cc1ccccc1)/C(C(=O)OC)=C(\C)NCc1ccccc1,0.1%
Cc1ccccc1NS(=O)(=O)c1ccc(Cl)cc1,5.8%
CCOC(=O)N/N=C/c1ccccc1-c1cc(OC)ccc1OC,-0.9%
COc1cccc(-c2cc(=O)c3ccccc3o2)c1N,5.01µM*!
SMILES,ERK EGF inh
Cc1ccc(S(=O)(=O)NCC(c2ccccc2)N2CCCCC2)cc1 (stereo not given),-7.0%[57.5 µM]
COc1ccccc1CNc1ncnc2cc(Cl)ccc12,-20.1%
CCOc1ccc(N/C(=N/c2nc(C)cc(C)n2)NC(C)=O)cc1,-4.2%[57.5 µM]
Cn1cccc1C(=O)N1CCC2(CCN(C(=O)Nc3cccc(F)c3)CC2)CC1,-1.5%
O=C(CC1C(=O)NCCN1Cc1cccc(Oc2ccccc2)c1)NCCc1cnccn1 (stereo not given),5.1%
Cc1ccc2c(c1)c1c3n2CCCNC3CCC1 (stereo not given),-14.9%[57.5 µM]

# High-throughput results deposited in PubChem by National Center for Advancing Translational Sciences (NCATS).
